Test systems include DU-145 prostate; K-562 leukemia; MALME-3M melanoma; MDA-MB-231 breast; RXF 393 renal; SF-268 CNS; SF-295 CNS; SF-539 CNS; UACC-257 melanoma; M14 melanoma; HCT-15 colon; HT29 colon; SNB-75 CNS; SNB-19 CNS; U251 CNS; PC-3 prostate; SK-MEL-5 melanoma; UACC-62 melanoma; LOX IMVI melanoma; SK-MEL-28 melanoma.
Assay in all cases: NCI-60 one-dose screen, 48 h (100 = growth as untreated, 0 = no growth, -100 = all killed)
Common to all, as to details: 10 µM unless noted

Compounds without any hit were thinned out: in the full panel of roughly 83,000, 20% have a hit.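 For each line, cells grew in 96-well plates with the test compound present at a single concentration for 48 hours.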 A number with no mark means an inactive call. Activity calls are given as the source filed them. How the source made its calls: active means growth percent below 10; inactive means the rest.

As to `Cc1cc(C(=O)NOCCO)c(Nc2ccc(I)cc2F)n(C)c1=O`, the growth is 69.8% in the experiment on DU-145 prostate; 34.2% in the experiment with K-562 leukemia; -4.71% (active) with MALME-3M melanoma; 40.7% with MDA-MB-231 breast; 27.3% in the experiment with RXF 393 renal; 78.9% in the experiment with SF-268 CNS. The growth in the experiment on SF-295 CNS is 84%; with SF-539 CNS it was 60.8%; in the experiment on UACC-257 melanoma it was -19.6% (active); in the experiment with M14 melanoma, 7.71% (active); with HCT-15 colon, 67.5%; in the experiment with HT29 colon it was 7.17% (active). Further, the growth with SNB-75 CNS is 83.8%; with SNB-19 CNS, 57.9%; in the experiment on U251 CNS, 51.8%; with PC-3 prostate it was 106%; in the experiment on SK-MEL-5 melanoma, 50.4%; in the experiment with UACC-62 melanoma, -1.84% (active). The figures for the growth in the experiment with LOX IMVI melanoma and with SK-MEL-28 melanoma were 26.3% and 1.47% (active), respectively.

On to `CC(C)Nc1cc(-c2c[nH]c(C(=O)N[C@H](CO)c3cccc(Cl)c3)c2)c(Cl)cn1`, for which the growth with DU-145 prostate is 57.4%; with K-562 leukemia, 19.8%; in the experiment on MALME-3M melanoma it was 9.08% (active); in the experiment with MDA-MB-231 breast, 20.1%; with RXF 393 renal, 2.5% (active); in the experiment on SF-268 CNS, 59.6%. Also, the growth in the experiment on SF-295 CNS was 45.6%; with SF-539 CNS, 45.2%; in the experiment with UACC-257 melanoma, -9.52% (active); in the experiment with M14 melanoma, 3.28% (active); with HCT-15 colon, 25.1%; with HT29 colon it was 1.57% (active). Besides, the growth is 51.8% with SNB-75 CNS; 51.3% in the experiment with SNB-19 CNS; 28% in the experiment with U251 CNS; 34.9% in the experiment on PC-3 prostate; -7.93% (active) in the experiment with SK-MEL-5 melanoma; 11.7% with UACC-62 melanoma. Further, the growth with LOX IMVI melanoma was 14%; with SK-MEL-28 melanoma, 5.19% (active).

As for `CC(C)(O)CC(=O)NCCn1ccc2ncnc(Nc3ccc(Oc4cccc(C(F)(F)F)c4)c(Cl)c3)c21`, the growth in the experiment with DU-145 prostate was 27.4%; with K-562 leukemia, 4.49% (active); with MALME-3M melanoma, -8.01% (active); in the experiment on MDA-MB-231 breast it was 11.9%; in the experiment with RXF 393 renal, 3.66% (active); with SF-268 CNS it was 29.3%. Besides, the growth with SF-295 CNS was 31%; in the experiment on SF-539 CNS, 8.28% (active); with UACC-257 melanoma, -26.8% (active); with M14 melanoma it was -1.37% (active); in the experiment on HCT-15 colon, 12.2%; in the experiment on HT29 colon, -24.2% (active). The growth was 29.3% in the experiment on SNB-75 CNS; 18.7% in the experiment with SNB-19 CNS; 9.09% (active) in the experiment on U251 CNS; 1.54% (active) in the experiment on PC-3 prostate; -19.9% (active) in the experiment on SK-MEL-5 melanoma; -7.61% (active) in the experiment on UACC-62 melanoma. In addition, the growth in the experiment on LOX IMVI melanoma was 6.23% (active); in the experiment with SK-MEL-28 melanoma, -0.504% (active).

On to `CN(C)C1CCN(C(=O)c2ccc(NC(=O)Nc3ccc(-c4nc(N5CCOCC5)nc(N5CCOCC5)n4)cc3)cc2)CC1`, for which the growth was 2.99% [2.5 µM] (active) in the experiment on DU-145 prostate; 14.4% [2.5 µM] in the experiment with K-562 leukemia; -34.1% [2.5 µM] (active) in the experiment with MALME-3M melanoma; 17.2% [2.5 µM] in the experiment on MDA-MB-231 breast; -40.4% [2.5 µM] (active) with RXF 393 renal; 10.6% [2.5 µM] in the experiment on SF-268 CNS. The growth in the experiment with SF-295 CNS was -31.1% [2.5 µM] (active); with SF-539 CNS it was -53% [2.5 µM] (active); in the experiment with UACC-257 melanoma, -40% [2.5 µM] (active); in the experiment on M14 melanoma it was 7.46% [2.5 µM] (active); in the experiment with HCT-15 colon it was 74.1% [2.5 µM]; with HT29 colon it was -2.55% [2.5 µM] (active). Besides, the growth in the experiment with SNB-75 CNS was -51.7% [2.5 µM] (active); in the experiment with SNB-19 CNS it was 1.85% [2.5 µM] (active); in the experiment on U251 CNS, -10.5% [2.5 µM] (active); in the experiment with PC-3 prostate, 3.75% [2.5 µM] (active); with SK-MEL-5 melanoma it was -39.1% [2.5 µM] (active); in the experiment on UACC-62 melanoma it was -58.9% [2.5 µM] (active). The growth was 0.487% [2.5 µM] (active) with LOX IMVI melanoma and -27.6% [2.5 µM] (active) in the experiment on SK-MEL-28 melanoma.

Regarding `CN(C)C/C=C/C(=O)Nc1cc2c(Nc3ccc(F)c(Cl)c3)ncnc2cc1O[C@H]1CCOC1`, the growth was -7.97% (active) in the experiment with DU-145 prostate; 0.783% (active) with K-562 leukemia; -75.1% (active) in the experiment on MALME-3M melanoma; -13.7% (active) in the experiment on MDA-MB-231 breast; -22% (active) in the experiment on RXF 393 renal; 6.2% (active) with SF-268 CNS. Besides, the growth was 29.8% in the experiment with SF-295 CNS; -84.6% (active) in the experiment with SF-539 CNS; -70.7% (active) with UACC-257 melanoma; -82.8% (active) with M14 melanoma; -6.21% (active) in the experiment on HCT-15 colon; -2.13% (active) in the experiment on HT29 colon. Further, the growth is -1.97% (active) in the experiment on SNB-75 CNS; 8.32% (active) with SNB-19 CNS; -3.99% (active) with U251 CNS; 5.5% (active) in the experiment with PC-3 prostate; -81.4% (active) in the experiment on SK-MEL-5 melanoma; -42.3% (active) in the experiment with UACC-62 melanoma. Besides, the growth with LOX IMVI melanoma was -73.5% (active); with SK-MEL-28 melanoma, -57.5% (active).

Consider `CCN(CCCOc1ccc2c(Nc3cc(CC(=O)Nc4cccc(F)c4)[nH]n3)ncnc2c1)CCOP(=O)(O)O`, for which the growth with DU-145 prostate is 88.5%; with K-562 leukemia, 48.4%; in the experiment with MALME-3M melanoma, 31.9%; with MDA-MB-231 breast it was 79.5%; in the experiment with RXF 393 renal, 96.7%; with SF-268 CNS it was 76%. Also, the growth in the experiment with SF-295 CNS was 73.5%; in the experiment with SF-539 CNS, 48.8%; with UACC-257 melanoma, 49.9%; in the experiment with M14 melanoma it was 45.1%; in the experiment on HCT-15 colon, 84.7%; with HT29 colon, 30.5%. The growth with SNB-75 CNS is 80.5%; in the experiment with SNB-19 CNS it was 71.1%; with U251 CNS, 71.8%; in the experiment on PC-3 prostate, 80%; with SK-MEL-5 melanoma, 99.8%; in the experiment with UACC-62 melanoma it was 53.7%. The growth was 42% in the experiment with LOX IMVI melanoma and 55.3% in the experiment with SK-MEL-28 melanoma.

In the case of `Cc1ccccc1N1C(c2ccccc2)=NNC12C=CC(=O)C=C2Cl` (stereo not given), the growth with DU-145 prostate was 110%; with K-562 leukemia, 96.4%; with MALME-3M melanoma, 98.6%; in the experiment on MDA-MB-231 breast, 111%; in the experiment with RXF 393 renal, 132%; in the experiment with SF-268 CNS, 99.1%. Also, the growth with SF-295 CNS was 108%; in the experiment on SF-539 CNS, 93.4%; with UACC-257 melanoma, 81.1%; in the experiment on M14 melanoma it was 105%; in the experiment on HCT-15 colon, 108%; in the experiment with HT29 colon it was 96.2%. Also, the growth was 96.3% with SNB-75 CNS; 106% in the experiment on SNB-19 CNS; 94.2% with U251 CNS; 96.2% with PC-3 prostate; 115% in the experiment on SK-MEL-5 melanoma; 98.1% with UACC-62 melanoma. In addition, the growth with LOX IMVI melanoma is 98.7%; with SK-MEL-28 melanoma it was 101%.

(Values after PubChem BioAssay (NCI).)
